Structures are written as SMILES. Out of some 48,000 compounds screened, about 13,000 (27%) showed an effect of 50% or more. The list shows a part of the results.

The test deals with Wolbachia pipientis. Nature of the test: Anti-Wolbachia Cell-Based Screen. Format: functional. Further details: scale not given: in the data most compounds retested in dose-response had high values. To be noted: 5 µM.
On to `COc1cccc(CNC(=O)CCOc2ccccc2C)c1`, for which the “Percent Effect” value was 9.384%.

As to `Cn1cnc(C(=O)N2CC3(CCN(S(=O)(=O)c4ccccc4)C3)C2)c1`, the “Percent Effect” value is -0.5352%. Regarding `Cn1ccc(NC(=O)NC2CCCN(c3ccccc3Cl)C2=O)n1` (centres undefined), the “Percent Effect” value was 10.36%. Regarding `CCc1nc(N)nc(NCCC(=O)N2CCCC2)c1C`, the “Percent Effect” value is reported as 9.291%. Next, `COc1cc(C(=O)N2CCC3(CC2)Nc2ccccc2NC3=O)ccn1`: 31.29%; `Cc1oc(CNC(=O)Cc2cccc(OC(F)F)c2)cc1C(=O)O`: 1.075%. For the compound `CC(C)c1noc(C(C)N2CCN(Cc3cccc(C#N)c3)CC2)n1` (centres undefined), the “Percent Effect” value is recorded as 10.45%. Next, `CC/N=c1\nc(NCC)nc2n1C(O)(Nc1cc(Cl)ccc1Cl)CS2` (centres undefined): 112.8%; `CC(C)c1cc(=O)[nH]c(C(C)(C)N)n1.Cl`: -9.286%. For the compound `CC(C)C(=O)N1CCCC(Cc2cccnc2)C1` (centres undefined), the “Percent Effect” value was determined as 104.6%.

`Cc1ccccc1CN(C)C(=O)CN1CCOC(Cn2cccn2)C1` (centres undefined): the “Percent Effect” value stood at 111%. The result for `CN(CCc1ccccn1)C(=O)c1cccs1.Cl` reads 100.7%; that for `CC(C)Cc1n[nH]c(C2CC(=O)N(CC(C)C)C2)n1` (centres undefined), -3.52%. For the compound `O=c1[nH]nc2c(S(=O)(=O)N3CCN(c4ccc(F)cc4)CC3)cccn12`, the “Percent Effect” value worked out at 130.4%. On to `CC(C)N(C)[C@@H]1CCN(S(C)(=O)=O)[C@H]1Cc1ccccc1`, for which the “Percent Effect” value is 103.5%.

Regarding `Cc1nonc1CC(=O)N1C[C@@H]2CC[C@H](C1)N(Cc1ccccc1)C2=O`, the “Percent Effect” value is given as -22.99%. With `O=C(NCC1CC1)C1=NOC2(CCN(S(=O)(=O)c3cccs3)C2)C1` (centres undefined), the “Percent Effect” value is on record as 6.398%. On to `Nc1ncc(-c2cccc(NC(=O)[C@@H]3CCCCN3)c2)cn1`, for which the “Percent Effect” value amounted to 116.6%. As to `O=C(N1CCOCC1)N1C[C@H]2CC[C@@H]1CN(C1Cc3ccccc3C1)C2`, the “Percent Effect” value came out at 12.43%. Next, `Cc1ccc2ncn(CC(O)CN3CCC(C)CC3)c(=O)c2c1` (centres undefined): 8.084%. The result for `Cc1nc(C)n(CCNC2CCN(c3ncnc4c(C)csc34)CC2)n1` reads -4.781%. Next, `Cc1ccc(CN2C[C@H](NC(=O)c3nccn3C)[C@H]3OCCC[C@H]32)o1`: 104.4%; `CC(C)[C@]1(O)CN(C(=O)COCC(N)=O)C[C@H]1C`: 89.06%; `CCn1cnnc1C1CCN(C(=O)c2ccnc(N(C)C)c2)CC1`: 117.4%.

`Cc1cnn(CC(C)NCC(=O)Nc2ccc(Cl)cn2)c1` (centres undefined): the “Percent Effect” value was -4.944%. The result for `CC(C)(C)n1nnnc1CN(Cc1ccccc1)Cc1ccc(Cl)cc1` reads 282.7%; that for `COc1ccccc1N1CCC(N2CCOCC(CO)C2)CC1` (centres undefined), 9.24%; that for `CCN(Cc1cnn(C)c1)S(=O)(=O)c1ccc(NC(=O)C(C)(C)C)cc1`, -17.75%.

Turning to `Cc1nc(NCCSc2cnn[nH]2)c2c(C)noc2n1`, the “Percent Effect” value is reported as -13.5%. The result for `CC(C)CN1CCS(=O)(=O)[C@@H]2CCN(S(=O)(=O)c3ccccc3)CC[C@@H]21.O=C(O)C(F)(F)F` reads -6.866%; that for `Cc1nn2cc(CCNC(=O)c3cc(C(C)C)nn3C)nc2s1`, -16.47%; that for `CC(C)C1CN(c2ncccn2)CCC(=O)N1Cc1ccc(F)cc1` (centres undefined), -1.405%. Next, `CC(C)(C(=O)NCc1ccc(C#N)cc1)n1cc(Br)cn1`: 9.719%; `COCC(c1ccccn1)N(C)C(=O)c1cc(-c2ccccc2O)n[nH]1` (centres undefined): -8.202%. With `CCc1cc(C)c(C(=O)N2CCCC2CC(=O)c2cnn(C)c2)o1` (centres undefined), the “Percent Effect” value is on record as -2.154%.

Consider `CN(Cc1noc(C(C)(C)C)n1)C1CCCN(c2cccnn2)C1` (centres undefined), for which the “Percent Effect” value is 102.2%. For the compound `COCCCN(C)S(=O)(=O)c1ccc(Cl)cc1C#N`, the “Percent Effect” value is -9.182%. Next, `Cc1nccn1-c1ccc(C(C)NCc2cccn2C)cc1` (centres undefined): -7.942%; `Cc1cc(C)nc(C2CCCN2C(=O)c2coc(C)n2)n1` (centres undefined): 95.19%; `Cc1nc(CO[C@H]2CN(C(=O)c3cccnc3)[C@@H]3COC[C@H]23)cs1`: -38.06%. Turning to `COc1ncc(C2(O)CCN(Cc3c(F)cccc3F)CC2)c(OC)n1.Cl`, the “Percent Effect” value was 1.004%. Turning to `Cc1ccccc1N1CCN(C2CCCN(C(=O)CCC(C)C)C2)CC1` (centres undefined), the “Percent Effect” value is on record as -1.858%. The result for `CC(NC(=O)c1cccs1)C(=O)NS(=O)(=O)c1ccc(C#N)cc1` (centres undefined) reads 8.47%; that for `COCCCN1C(=O)CC[C@H]2CN(c3ccc(C(N)=O)cn3)CC[C@H]21`, -7.977%; that for `CCc1nc(C2CCCN(C(=O)c3cccc4cn[nH]c34)C2)no1` (centres undefined), -7.145%.

With `CCOCC1c2c(ncn2C(C)C)CCN1C(C)C.O=C(O)C(F)(F)F.O=C(O)C(F)(F)F` (centres undefined), the “Percent Effect” value is reported as 0.9894%. The result for `CC(C)CNC(=O)N1CCC2(CCCO2)C1` (centres undefined) reads 14.05%; that for `Cc1occc1C(=O)NCC(=O)N1CCCC(c2ccccc2)CC1` (centres undefined), 4.823%. Regarding `Cl.Cl.O=C(NCc1cncc2c1CCN(Cc1ccoc1)C2)C1CC1`, the “Percent Effect” value was -1.129%.

The values are drawn from ChEMBL document CHEMBL3988442, “University of Dundee, Small-Polar-MMV Screening Library” (2021).
